Screening results deposited in PubChem BioAssay by National Center for Advancing Translational Sciences (NCATS).
PNC assembly inh – perinucleolar compartment assembly inhibition; PC3M PTB-GFP, PNC prevalence imaging, 16 h; hits give low values; activity change (PNC), negative = inhibition, % at 10 µM; 3.1% of 140,000 active; AID 2417;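 active means readout at or below -70, meaning at least 70% loss of cells showing the perinucleolar compartment, a nuclear body marking cancer cells; inconclusive means readout between -30 and a set limit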;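 further: plate controls were DMSO wells for no effect and camptothecin positive control wells for full effect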
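PC3M cells stably expressing PTB-GFP, 750–1000 cells/well, treated 16 h at 37 °C with compound (23 nl of library stock), in duplicate. After paraformaldehyde fixation and Hoechst stain, imaged at 20x; PNC prevalence scored by image analysis.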
ALDH1A1 block – blocks purified human ALDH1A1 activity. P00352. 7.3% of 220,000 active. AID 1030. Purified ALDH1A1, NADH fluorescence, propionaldehyde substrate. Potency, µM (highest dose often 75.3 µM), for inactives: at the top dose activity, negative = inhibition, most hits filed as inhibitors;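 further: potency means the concentration at half of the fitted maximal effect; plate controls were no enzyme wells and a reference inhibitor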
HPGD inh – inhibitors of human 15-hydroxyprostaglandin dehydrogenase (HPGD); 4.3% of 150,000 active; Potency, µM, for the others: top-dose activity change, negative = inhibition, most hits filed as inhibitors; P15428; AID 894; purified HPGD, NADH fluorescence kinetic, PGE2 substrate; further: potency means the concentration at half of the fitted maximal effect
Target sequence (P15428 whole entry, looked up): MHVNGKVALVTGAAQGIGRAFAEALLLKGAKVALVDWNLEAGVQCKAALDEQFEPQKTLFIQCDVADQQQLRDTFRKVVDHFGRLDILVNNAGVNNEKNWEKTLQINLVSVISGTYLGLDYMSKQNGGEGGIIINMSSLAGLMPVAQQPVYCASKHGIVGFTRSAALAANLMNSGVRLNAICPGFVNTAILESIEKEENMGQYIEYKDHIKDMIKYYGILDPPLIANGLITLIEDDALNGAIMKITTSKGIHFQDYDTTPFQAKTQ
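NADH formation kinetics: reaction with 30 uM PGE2 and 1 mM NAD+ (final), 20 nM enzyme, Tris-HCl pH 8 with Tween 20, after 15 min compound preincubation at room temperature. Fluorescence change, last versus first of five reads.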
Numbers without * were called inactive; ? = inconclusive; nt = not tested or not shown; [ ] = dose if it differs, or a comment. Sampled rows, rich in hits. Any-hit rate of the full collection: about 11%. Unless noted, the call rests on the fitted dose curve; in most records, active means well fitted inhibition curve with a large enough effect (not every such curve was filed as active); inconclusive means small, poorly fitted or top-dose-only effect, or another doubt; inactive means no such curve, though single readings can be large or run the other way. Unless noted, on the % scale 0 is the no-effect control and ±100 the full control effect.

SMILES | PNC assembly inh | ALDH1A1 block | HPGD inh
CC(C)[C@H](NC(=O)c1ccccc1)C(=O)OCC(=O)N1CC2(C)CC1CC(C)(C)C2 (stereo partly drawn) | -12 | 0% | -5%
CCN1C(=O)[C@H]2[C@H]3[C@H](O)[C@H](O)C/C(=N/NC(=O)OCc4ccc(OC)cc4)[C@H]3CC[C@@H]2C1=O | nt | 5%[13.5 µM] | nt
O=C1c2ccccc2C(=O)N1CCCCN(C(=O)c1ccc([N+](=O)[O-])cc1)c1ccc(Cl)cc1 | 6 | 1.6µM* | -6%
O=C(CCCn1c(=O)[nH]c2cc(Cl)ccc2c1=O)NC1CCCCCCC1 | -19 | 9% | -6%
CN(C)c1ccc2c3c(cccc13)C(=O)N(c1ccccc1)C2=O | nt | 5% | nt
CCC(C(=O)Nc1ccccc1)c1ccccc1 (stereo not drawn) | 84 | 3% | -6%
C/C(=N/NC(=O)CNC(=O)c1cccc(F)c1)c1ccc2c(c1)CCCC2 | nt | 7% | nt
C=CCN(C(=O)c1csnn1)C(C(=O)NC(C)(C)C)c1ccncc1 (stereo not drawn) | nt | -5% | nt
O=C(CSc1nc2ccc(Cl)cc2[nH]1)N1CCN(C(=O)c2ccco2)CC1 | ? | 22µM* | -2%
Cc1cc(-c2n[nH]c(=S)n2/N=C/c2ccc(Cl)c([N+](=O)[O-])c2)n[nH]1 | 1 | 14µM* | 7.9µM*
CCOC(=O)c1c(NC(=O)C2c3ccccc3Oc3ccccc32)sc(C(N)=O)c1C | ? | -8% | -10%
COc1ccccc1OCc1ccc(C(=O)Nc2ccc(Cl)cn2)o1 | nt | -3% | nt
O=C(Cn1c(=O)n(-c2ccccc2)c(=O)c2sccc21)NCc1ccccc1 | nt | -2% | nt
C=CCC1(c2ccccc2)Oc2ccc(C)cc2-c2nc3cc(Cl)c(Cl)cc3nc21 (stereo not drawn) | nt | -1%[13.5 µM] | nt
COc1ccc(Cl)cc1N(CC(=O)N(C)C)S(=O)(=O)c1ccc(C)c([N+](=O)[O-])c1 | nt | -5% | nt
CCOC(=O)Cc1ccc(NS(=O)(=O)c2ccc(SC)cc2)cc1 | -8 | 8.9µM* | -15%
O=C(COc1ccccc1)N1CCN(c2nnc(-c3ccccc3)c3ccccc23)CC1 | 10 | 3% | nt
Cc1c(NC(=O)C(C)OC(=O)C23CC4CC(CC(Br)(C4)C2)C3)c(=O)n(-c2ccccc2)n1C (stereo not drawn) | nt | -4% | nt
CCOC(=O)c1sc(NC(=O)c2cc(-c3ccccc3C)nc3ccccc23)c(C#N)c1C | ? | 8.9µM* | 16µM*
O=C(NCCCN1CCOCC1)c1ccc(NC(=O)C2COc3ccccc3O2)cc1 (stereo not drawn) | nt | 5% | nt
COC(=O)c1ccccc1NC(=O)NCc1ccco1 | -19 | -8% | -12%
O=C1CC(c2c(F)cccc2Cl)C2=C(COC2=O)N1 (stereo not drawn) | ? | ? | -4%
COc1ccc2c(c1)S/C(=C\C(=O)c1ccncc1)N2C | -12 | 14µM* | 28µM*
CCOC(=O)C(C)Sc1nnc2n1C(C)(C)Cc1ccccc1-2 (stereo not drawn) | -100* | -3% | -2%
COC(=O)Cn1cc(/C=C(/C#N)C(=O)N2CCOCC2)c2ccccc21 | nt | 0% | nt
SMILES | PNC assembly inh | ALDH1A1 block | HPGD inh
CN(C)c1ccc(C2C3C(=O)NC(=O)C3ON2c2ccc(Cl)cc2)cc1 (stereo not drawn) | ? | 25µM* | -8%
Cc1cc(Cl)c(S(=O)(=O)N2CCN(c3ccccn3)CC2)cc1OCC(N)=O | nt | -2% | nt
CC1CCc2sc(C(=O)NN)cc2C1 (stereo not drawn) | nt | 7.1µM* | nt
CCn1nnc(NC(=O)c2ccc(-c3ccc(Cl)cc3)o2)n1 | 10 | ? | ?
COc1cc(/C=N/NC(=O)c2ccc(CN(C)S(=O)(=O)c3ccc(C)cc3)cc2)ccc1O | nt | 6% | nt
CCOC(=O)N1CCN(C(=O)CSc2ccc3nnc(CCNC(=O)c4ccccc4)n3n2)CC1 | nt | -15% | nt
CC1=CC(=O)N(c2cccc(C(F)(F)F)c2)C1c1ccc(Cl)cc1 (stereo not drawn) | 15 | 1% | -14%
CCCOC(=O)CCCCCCCCC(O)CN1CCCCC1 (stereo not drawn) | nt | 18µM* | nt
Cc1ccc(CN2CCN(/N=C/C=C/c3ccccc3[N+](=O)[O-])CC2)cc1 | nt | 6.3µM* | nt
COc1ccc(/C=C/C(=O)Nc2sc3c(c2C(=O)NCc2cccnc2)CCCC3)cc1 | 44 | 4µM* | ?
Cc1cc(=O)n(CC=C(Cl)Cl)c2ccccc12 | ? | ? | 7.9µM*
Cc1ccc(CN2CC(C(=O)Nc3cccc(S(=O)(=O)N4CCCCC4)c3)CC2=O)cc1 (stereo not drawn) | 23 | -2% | -19%
COC(=O)c1ccc(CO/N=C/c2ccc(OC)cc2)o1 | nt | 3% | nt
COc1ccc(NC(=O)CC2S/C(=N\c3nccs3)N(C)C2=O)cc1 (stereo not drawn) | nt | 12% | nt
C/C(=N/Nc1ccc(C(=O)O)cc1)c1ccc(O)c(O)c1O | 35 | ? | 25µM*
CC1CCCN(C(=O)Cc2ccc(F)cc2)C1 (stereo not drawn) | ? | ? | -25%
Cn1c(COc2ccc(Br)cc2)nnc1SC1CCc2ccccc2C1=O (stereo not drawn) | ? | 22µM* | -12%
Cc1ccc(C(=O)N/N=C/c2ccc(N3CCOCC3)cc2)c(C)c1 | nt | -14% | nt
C#CCNC(=O)C1=C[C@H](c2ccc(C(F)(F)F)cc2)C[C@H](OCc2ccc(CO)cc2)O1 | nt | 28µM* | nt
Cn1c(SCC(=O)N2CCCc3ccccc32)nnc1-c1cccs1 | ? | -10% | -3%
CC(C)N(CC(=O)Nc1ccc(Cl)cc1C(F)(F)F)C(=O)CCl | nt | 1.8µM* | nt
COC(=O)[C@@H](NC(=O)O[C@@H]1C(=O)c2cc(Br)ccc2O[C@H]1c1ccc2c(c1)OCO2)C(C)C | nt | -5% | -6%
O=C(O)[C@@H](O)[C@@H](O)[C@@H](O[C@H]1O[C@@H](CO)[C@@H](O)[C@@H](O)[C@@H]1O)[C@@H](O)CO | nt | 10%[20.9 µM] | -1%
CCN1C(=O)[C@H]2[C@H]3[C@H](O)[C@H](O)C/C(=N/O[C@@H]4O[C@@H](COC(C)=O)[C@@H](OC(C)=O)[C@@H](OC(C)=O)[C@H]4OC(C)=O)[C@H]3CC[C@@H]2C1=O | nt | 0%[13.5 µM] | nt
Cc1ccc(Oc2ccc(NC(=O)c3ccco3)cc2)cc1 | 12 | ? | ?
SMILES | PNC assembly inh | ALDH1A1 block | HPGD inh
CCCNC(=O)NC(=O)CSc1nncs1 | nt | -8% | nt
C=CCc1cccc(CNc2ccc(Br)cc2)c1O | nt | 6% | nt
Cc1cc(N2CCC(C)CC2)c(F)cc1[N+](=O)[O-] | -11 | 10µM* | -15%
CCOC(=O)c1cnn(-c2cc(C(C)(C)C)nc3c(-c4ccccc4)c(C)nn23)c1N | 1 | 9% | -5%
COc1ccc(OC)c(S(=O)(=O)N2CCC(C(=O)NCCc3ccccc3)CC2)c1 | -23 | 5µM* | -20%
CCOc1ccc(-n2c(Cc3cc(=O)[nH]c(=O)[nH]3)nnc2SCC(=O)NC2CCCC2)cc1 | -22 | -4% | -8%
S=C(Nc1ccc(Cl)cc1)Nc1ccc2cn[nH]c2c1 | nt | 25µM* | nt
O=C(c1ccc(S(=O)(=O)Nc2ccccc2)cc1)N1CCOCC1 | 51 | 4% | -9%
Cc1ccc(S(=O)(=O)/C(C#N)=C/c2c[nH]c3ccccc23)cc1 | ? | 8% | -7%
CC(C)C1C(C#N)=C(N)Oc2n[nH]c(C(C)(C)C)c21 (stereo not drawn) | ? | 3% | -6%
CCOC(=O)CC1C(=O)NCCN1C1CCCC1 (stereo not drawn) | nt | 3% | nt
COc1cc(CN(C2CCCCC2)S(=O)(=O)c2ccc(S(=O)(=O)N(C)C3CCCCC3)cc2)cc(OC)c1OC | 58 | ? | -6%
O=C(Nc1cc(C(F)(F)F)ccc1-n1cnc2ccccc21)c1ccccc1 | 3 | 10% | -15%
O=C(Nc1ccccc1)N(O)c1ccc(Cl)cc1 | 14 | 1µM* | -28%
CCS(=O)(=O)Nc1ccc(C2=NN(C(=O)c3ccco3)C(c3ccc(C)cc3)C2)cc1 (stereo not drawn) | -23 | ? | ?
